Assay results published in article PMC7862700, “An all-to-all approach to the identification of sequence-specific readers for epigenetic DNA modifications on cytosine”.

What was measured:
Experiment in all cases: DAPPL (digital affinity profiling via proximity ligation, sequencing); 10 mM Tris-HCl pH 7.5, 50 mM NaCl, 1 mM DTT, 4% glycerol, room temperature, 30 min; GST-TFs on glutathione beads, 16-mer random dsDNA library, 0.1% formaldehyde crosslink after washing; high values mean tight binding
SPI1 = SPI1 (Homo sapiens, UniProt P17947 1-270); settings: protein: recombinant; tags: N-terminal GST; dsDNA, one strand shown
Summary of the method: (§1)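 Binding signal is defined as a hexamer's read frequency for one factor over its frequency for the tag-only sample. To obtain reads, GST-fused human transcription factors were expressed in yeast, captured on glutathione beads, barcoded with DNA and pooled with that sample. Pools met 200 nmole of a 16-mer random double-stranded DNA library in Tris/NaCl/DTT/glycerol buffer for 30 min at room temperature before washing, 0.1% formaldehyde crosslinking, proximity ligation (BsaI/T4 ligase, 1 h, 37 °C), PCR and Illumina NextSeq500 sequencing.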

HSF1 = HSF1 (Homo sapiens, UniProt Q00613 1-529); settings: protein: recombinant; tags: N-terminal GST; chain copies: 3; dsDNA, one strand shown
Summary of the method: as §1

SPIC = biological target: T1, SPIC (Homo sapiens, UniProt Q8N5J4 1-248); settings: protein: recombinant; tags: N-terminal GST; dsDNA, one strand shown
T1 sequence: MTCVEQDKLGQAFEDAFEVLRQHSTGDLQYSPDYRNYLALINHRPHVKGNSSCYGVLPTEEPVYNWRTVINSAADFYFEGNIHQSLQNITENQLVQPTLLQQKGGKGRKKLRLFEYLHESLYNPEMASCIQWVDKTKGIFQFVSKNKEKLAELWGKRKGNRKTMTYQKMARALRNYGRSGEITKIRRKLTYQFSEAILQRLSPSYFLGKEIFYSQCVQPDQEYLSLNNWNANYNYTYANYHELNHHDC
Summary of the method: as §1

ETV2 = biological target: T2, ETV2 (Homo sapiens, UniProt O00321 1-342); settings: protein: recombinant; tags: N-terminal GST; dsDNA, one strand shown
T2 sequence: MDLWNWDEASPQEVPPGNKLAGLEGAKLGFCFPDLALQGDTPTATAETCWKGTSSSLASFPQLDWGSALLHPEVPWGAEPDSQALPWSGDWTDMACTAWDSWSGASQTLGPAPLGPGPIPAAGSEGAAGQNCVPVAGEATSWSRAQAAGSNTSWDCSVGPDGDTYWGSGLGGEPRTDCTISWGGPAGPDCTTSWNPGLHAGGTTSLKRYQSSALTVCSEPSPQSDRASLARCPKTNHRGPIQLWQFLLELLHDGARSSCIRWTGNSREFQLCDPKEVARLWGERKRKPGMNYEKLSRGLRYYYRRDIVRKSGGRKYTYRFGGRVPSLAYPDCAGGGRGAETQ
Summary of the method: as §1

CRX = CRX (Homo sapiens, UniProt O43186 1-299); settings: protein: recombinant; tags: N-terminal GST; dsDNA, one strand shown
Summary of the method: as §1

ELF5 = biological target: T3, ELF5 (Homo sapiens, UniProt Q9UKW6-2 1-255); settings: protein: recombinant; tags: N-terminal GST; dsDNA, one strand shown
T3 sequence: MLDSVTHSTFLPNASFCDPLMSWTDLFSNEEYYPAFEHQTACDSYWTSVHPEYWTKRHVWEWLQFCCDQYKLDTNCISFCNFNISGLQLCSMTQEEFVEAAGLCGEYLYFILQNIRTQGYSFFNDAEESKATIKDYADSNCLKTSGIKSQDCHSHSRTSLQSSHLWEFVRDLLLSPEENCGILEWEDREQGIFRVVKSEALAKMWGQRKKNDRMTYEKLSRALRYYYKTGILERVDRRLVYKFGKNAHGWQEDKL
Summary of the method: as §1

FLI1 = biological target: T4, FLI1 (Homo sapiens, UniProt Q01543 1-452); settings: protein: recombinant; tags: N-terminal GST; dsDNA, one strand shown
T4 sequence: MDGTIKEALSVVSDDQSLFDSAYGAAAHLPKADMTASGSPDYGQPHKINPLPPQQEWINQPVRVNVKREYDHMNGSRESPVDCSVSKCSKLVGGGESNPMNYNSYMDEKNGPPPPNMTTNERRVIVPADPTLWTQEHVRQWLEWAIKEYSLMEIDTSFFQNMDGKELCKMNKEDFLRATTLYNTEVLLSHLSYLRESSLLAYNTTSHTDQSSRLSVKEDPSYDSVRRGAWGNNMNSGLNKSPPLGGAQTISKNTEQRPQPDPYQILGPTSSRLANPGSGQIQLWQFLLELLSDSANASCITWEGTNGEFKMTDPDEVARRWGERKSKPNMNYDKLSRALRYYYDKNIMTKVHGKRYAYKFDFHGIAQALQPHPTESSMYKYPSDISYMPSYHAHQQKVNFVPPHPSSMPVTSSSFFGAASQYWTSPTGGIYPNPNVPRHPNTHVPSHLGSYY
Summary of the method: as §1

Chain of HSF1 (Q00613 whole entry): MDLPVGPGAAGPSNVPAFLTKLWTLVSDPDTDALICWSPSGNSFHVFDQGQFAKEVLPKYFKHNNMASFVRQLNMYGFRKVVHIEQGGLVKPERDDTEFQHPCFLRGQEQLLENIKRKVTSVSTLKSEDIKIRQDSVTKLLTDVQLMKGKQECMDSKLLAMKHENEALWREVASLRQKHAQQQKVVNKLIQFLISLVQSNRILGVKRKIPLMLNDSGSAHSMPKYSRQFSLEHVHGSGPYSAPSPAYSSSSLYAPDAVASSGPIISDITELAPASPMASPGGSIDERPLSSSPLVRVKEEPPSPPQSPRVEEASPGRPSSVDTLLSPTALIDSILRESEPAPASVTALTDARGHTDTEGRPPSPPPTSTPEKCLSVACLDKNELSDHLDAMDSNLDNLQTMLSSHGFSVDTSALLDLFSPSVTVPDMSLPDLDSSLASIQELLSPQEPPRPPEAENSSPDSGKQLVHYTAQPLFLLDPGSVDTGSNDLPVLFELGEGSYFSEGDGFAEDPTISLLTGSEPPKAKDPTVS
Chain of CRX (O43186 whole entry): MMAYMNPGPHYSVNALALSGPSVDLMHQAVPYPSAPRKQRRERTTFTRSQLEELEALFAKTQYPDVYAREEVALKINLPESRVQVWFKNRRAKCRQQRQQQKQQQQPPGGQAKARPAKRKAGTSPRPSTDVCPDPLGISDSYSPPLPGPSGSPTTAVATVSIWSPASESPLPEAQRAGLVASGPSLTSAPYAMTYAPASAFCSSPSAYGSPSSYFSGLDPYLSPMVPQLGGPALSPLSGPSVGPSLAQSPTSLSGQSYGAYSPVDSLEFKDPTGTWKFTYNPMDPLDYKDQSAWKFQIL

| Sequence | binding signal (SPI1) | binding signal (HSF1) | binding signal (SPIC) | binding signal (ETV2) | binding signal (CRX) | binding signal (ELF5) | binding signal (FLI1) |
| --- | --- | --- | --- | --- | --- | --- | --- |
| AAGATC | 1.04 fold enrichment (6-mer frequency, TF over GST control) | 1.35 fold enrichment (6-mer frequency, TF over GST control) | 1.19 fold enrichment (6-mer frequency, TF over GST control) | 1.13 fold enrichment (6-mer frequency, TF over GST control) | 1.37 fold enrichment (6-mer frequency, TF over GST control) | 1 fold enrichment (6-mer frequency, TF over GST control) |  |
| TCGTAT | 1.02 fold enrichment (6-mer frequency, TF over GST control) | 1.06 fold enrichment (6-mer frequency, TF over GST control) | 1.06 fold enrichment (6-mer frequency, TF over GST control) | 1.12 fold enrichment (6-mer frequency, TF over GST control) | 1.09 fold enrichment (6-mer frequency, TF over GST control) | 1.01 fold enrichment (6-mer frequency, TF over GST control) |  |
| GACTTA |  | 1.34 fold enrichment (6-mer frequency, TF over GST control) | 1.08 fold enrichment (6-mer frequency, TF over GST control) |  | 1.93 fold enrichment (6-mer frequency, TF over GST control) |  |  |
| CGTAAA | 1.09 fold enrichment (6-mer frequency, TF over GST control) | 1.17 fold enrichment (6-mer frequency, TF over GST control) | 1.09 fold enrichment (6-mer frequency, TF over GST control) | 1.21 fold enrichment (6-mer frequency, TF over GST control) | 1.15 fold enrichment (6-mer frequency, TF over GST control) | 1.14 fold enrichment (6-mer frequency, TF over GST control) |  |
| CGGTTA | 1 fold enrichment (6-mer frequency, TF over GST control) |  |  | 1.06 fold enrichment (6-mer frequency, TF over GST control) |  | 1.07 fold enrichment (6-mer frequency, TF over GST control) | 1.05 fold enrichment (6-mer frequency, TF over GST control) |
| AGGATG |  |  |  |  |  | 1.23 fold enrichment (6-mer frequency, TF over GST control) | 1.07 fold enrichment (6-mer frequency, TF over GST control) |
| AGAGCT | 1.01 fold enrichment (6-mer frequency, TF over GST control) | 1.05 fold enrichment (6-mer frequency, TF over GST control) | 1.04 fold enrichment (6-mer frequency, TF over GST control) |  | 1.14 fold enrichment (6-mer frequency, TF over GST control) |  |  |
| ATAATG | 1.07 fold enrichment (6-mer frequency, TF over GST control) | 1.25 fold enrichment (6-mer frequency, TF over GST control) | 1.21 fold enrichment (6-mer frequency, TF over GST control) |  | 1.52 fold enrichment (6-mer frequency, TF over GST control) | 1.07 fold enrichment (6-mer frequency, TF over GST control) |  |
| CATTAA | 1.04 fold enrichment (6-mer frequency, TF over GST control) | 1.36 fold enrichment (6-mer frequency, TF over GST control) | 1.08 fold enrichment (6-mer frequency, TF over GST control) | 1.04 fold enrichment (6-mer frequency, TF over GST control) | 1.92 fold enrichment (6-mer frequency, TF over GST control) |  |  |
| GCGTCT | 1.04 fold enrichment (6-mer frequency, TF over GST control) | 1.01 fold enrichment (6-mer frequency, TF over GST control) | 1.11 fold enrichment (6-mer frequency, TF over GST control) | 1.1 fold enrichment (6-mer frequency, TF over GST control) |  | 1.08 fold enrichment (6-mer frequency, TF over GST control) |  |
| CTAGCG | 1.15 fold enrichment (6-mer frequency, TF over GST control) | 1.3 fold enrichment (6-mer frequency, TF over GST control) | 1.03 fold enrichment (6-mer frequency, TF over GST control) | 1.09 fold enrichment (6-mer frequency, TF over GST control) | 1.06 fold enrichment (6-mer frequency, TF over GST control) | 1.07 fold enrichment (6-mer frequency, TF over GST control) |  |
| CCCAAA | 1.15 fold enrichment (6-mer frequency, TF over GST control) | 1.13 fold enrichment (6-mer frequency, TF over GST control) | 1.04 fold enrichment (6-mer frequency, TF over GST control) | 1.3 fold enrichment (6-mer frequency, TF over GST control) | 1.13 fold enrichment (6-mer frequency, TF over GST control) | 1.06 fold enrichment (6-mer frequency, TF over GST control) |  |
| CGAATC |  | 1.38 fold enrichment (6-mer frequency, TF over GST control) | 1 fold enrichment (6-mer frequency, TF over GST control) |  | 1.12 fold enrichment (6-mer frequency, TF over GST control) |  |  |
| AGAAGT | 1.24 fold enrichment (6-mer frequency, TF over GST control) | 1.45 fold enrichment (6-mer frequency, TF over GST control) | 1.19 fold enrichment (6-mer frequency, TF over GST control) | 1.03 fold enrichment (6-mer frequency, TF over GST control) |  | 1.1 fold enrichment (6-mer frequency, TF over GST control) |  |
| TGGGAA | 1.21 fold enrichment (6-mer frequency, TF over GST control) | 1.05 fold enrichment (6-mer frequency, TF over GST control) | 1.03 fold enrichment (6-mer frequency, TF over GST control) | 1.02 fold enrichment (6-mer frequency, TF over GST control) |  | 1.15 fold enrichment (6-mer frequency, TF over GST control) |  |
| TCACGG | 1.01 fold enrichment (6-mer frequency, TF over GST control) |  |  |  |  | 1.13 fold enrichment (6-mer frequency, TF over GST control) | 1.06 fold enrichment (6-mer frequency, TF over GST control) |
| CGAAGG |  | 1.31 fold enrichment (6-mer frequency, TF over GST control) | 1.08 fold enrichment (6-mer frequency, TF over GST control) |  |  |  |  |
| ATCAAA | 1.06 fold enrichment (6-mer frequency, TF over GST control) | 1.1 fold enrichment (6-mer frequency, TF over GST control) |  | 1.11 fold enrichment (6-mer frequency, TF over GST control) | 1.31 fold enrichment (6-mer frequency, TF over GST control) | 1.02 fold enrichment (6-mer frequency, TF over GST control) |  |
| CGAACG |  | 1.2 fold enrichment (6-mer frequency, TF over GST control) | 1.11 fold enrichment (6-mer frequency, TF over GST control) | 1.09 fold enrichment (6-mer frequency, TF over GST control) |  |  |  |
| TGGAAG | 1.08 fold enrichment (6-mer frequency, TF over GST control) | 1.56 fold enrichment (6-mer frequency, TF over GST control) |  |  |  | 1.07 fold enrichment (6-mer frequency, TF over GST control) |  |
| GCAATC | 1.02 fold enrichment (6-mer frequency, TF over GST control) | 1.01 fold enrichment (6-mer frequency, TF over GST control) |  | 1.05 fold enrichment (6-mer frequency, TF over GST control) | 1 fold enrichment (6-mer frequency, TF over GST control) |  |  |
| GTGCAT | 1.15 fold enrichment (6-mer frequency, TF over GST control) |  | 1.28 fold enrichment (6-mer frequency, TF over GST control) | 1.02 fold enrichment (6-mer frequency, TF over GST control) |  | 1.02 fold enrichment (6-mer frequency, TF over GST control) |  |
| CACAGC |  |  | 1.1 fold enrichment (6-mer frequency, TF over GST control) | 1.05 fold enrichment (6-mer frequency, TF over GST control) |  |  |  |
| CGCGCC |  |  | 1.23 fold enrichment (6-mer frequency, TF over GST control) |  |  | 1.03 fold enrichment (6-mer frequency, TF over GST control) |  |
